From PubChem BioAssay
Rows were chosen to be rich in hits. Some 2.4% of all compounds tested hit in one or more screens of this group.
PKD1 kinase inh = inhibitors of human PKD1 kinase; Q15139; PKD1 kinase fluorescence polarization assay; inhibition, % (no concentration beside the values); actives 0.056% (n = 200,000); in the data active means inhibition above about 50%
WT yeast gro inh = growth inhibition of WT yeast, mitochondrial fusion screen. mitochondrial fusion phenotypic screen, WT strain. inhibition, % at 10 µM. actives 2.1% (n = 190,000). AID 1362; in the data active means inhibition above about 58%; tested in S. cerevisiae
zVAD death inh = L929 zVAD cell death inhibition; viability rescue, % at 10 µM; L929 zVAD necroptosis rescue, ATP luminescence, 24 h; with zVAD 60 µM; actives 0.38% (n = 220,000);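 active means activation, scaled between plate controls, above about 75%, limit read from the data; inactive means activation under that limit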
TNF necrop inh = blocks TNF-alpha induced death of Jurkat FADD-/- cells. actives 0.068% (n = 220,000). Jurkat FADD-/- TNF necroptosis rescue, ATP luminescence, 24 h; 0 = TNF only, 100 = no-TNF cells. activation (protection from cell death), % at 10 µM;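 active means activation, meaning protection from cell death, of at least 50% relative to plate controls; inactive means activation below 50%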;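 further: necroptosis triggered by 40 ng/mL TNF-alpha added together with compound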
Redox H2O2 prof = compounds producing H2O2 with reducing agent – biochemical, NIH compound library profiling, artefact control for MLSCN library redox annotation, primary screen. DTT-dependent redox cycling H2O2, phenol red/HRP absorbance; 100% = 100 µM peroxide control, 0% = buffer. activation, % at 10 µM. actives 0.03% (n = 200,000). AID 878;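 active means activation of at least 50% relative to the plate's high and low controls in the primary single-dose screen; inactive means activation below 50%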;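 further: compound incubated with DTT at 0.8 mM final as the reducing agent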
PERK inh = blocks human PERK kinase; CHO PERK-DD fusion, SEAP luminescence translation reporter; inhibition, % at 5.6 µM; actives 0.17% (n = 220,000); AID 1416;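 active means inhibition above the mean inhibition of all tested compounds plus 3 SD, set separately per screening campaign, cut at about 2.9% in these data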;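 further: PERK kinase domain activated by AP20187 dimerizer at 100 nM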
Target sequence (Q9NZJ5 whole entry, looked up, the tested form may be a part): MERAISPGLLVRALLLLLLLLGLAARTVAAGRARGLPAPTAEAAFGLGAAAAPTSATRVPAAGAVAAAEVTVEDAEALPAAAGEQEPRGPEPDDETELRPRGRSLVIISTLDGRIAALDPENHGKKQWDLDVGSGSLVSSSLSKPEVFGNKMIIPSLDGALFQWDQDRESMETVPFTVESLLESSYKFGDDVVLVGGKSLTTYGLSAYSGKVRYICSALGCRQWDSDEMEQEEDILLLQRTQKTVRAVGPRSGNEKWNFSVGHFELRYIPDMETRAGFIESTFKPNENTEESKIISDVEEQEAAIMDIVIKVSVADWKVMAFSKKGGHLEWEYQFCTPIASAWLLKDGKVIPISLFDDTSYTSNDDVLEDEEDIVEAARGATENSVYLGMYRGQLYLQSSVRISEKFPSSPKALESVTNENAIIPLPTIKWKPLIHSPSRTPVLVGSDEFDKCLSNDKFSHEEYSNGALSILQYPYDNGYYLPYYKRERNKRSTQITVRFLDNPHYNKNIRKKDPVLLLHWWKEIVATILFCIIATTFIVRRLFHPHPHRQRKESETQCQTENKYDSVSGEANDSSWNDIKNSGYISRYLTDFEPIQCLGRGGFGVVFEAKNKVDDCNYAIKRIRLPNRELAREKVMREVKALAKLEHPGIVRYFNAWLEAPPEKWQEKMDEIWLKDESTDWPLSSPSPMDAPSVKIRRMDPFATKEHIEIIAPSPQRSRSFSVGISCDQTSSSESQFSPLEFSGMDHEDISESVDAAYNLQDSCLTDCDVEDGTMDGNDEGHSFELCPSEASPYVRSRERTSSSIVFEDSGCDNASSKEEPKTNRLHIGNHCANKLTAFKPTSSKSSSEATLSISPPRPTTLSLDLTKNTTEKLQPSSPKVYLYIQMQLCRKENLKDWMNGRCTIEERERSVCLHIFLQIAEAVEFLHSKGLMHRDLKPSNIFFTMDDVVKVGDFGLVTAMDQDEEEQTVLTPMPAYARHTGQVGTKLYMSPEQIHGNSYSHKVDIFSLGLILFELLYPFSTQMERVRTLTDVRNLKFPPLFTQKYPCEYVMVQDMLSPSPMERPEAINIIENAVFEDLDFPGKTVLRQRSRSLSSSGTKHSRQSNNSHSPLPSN
Each line names hits and unclear results; the compound was inactive in the other large screens.

Cc1cc(C)cc(NC(=O)c2ccc(Cn3nc(C)c(Cl)c3C)o2)c1	WT yeast gro inh 74
CCCCNC(=S)N(C)/N=C/c1ccc2c(c1)OCO2	WT yeast gro inh 78
CS(=O)(=O)N(CC(=O)Nc1ccc(S(=O)(=O)N2CCCC2)cc1)c1ccccc1	none
COc1ccc(C)cc1Nc1nnc(C)c(=O)[nH]1	none
COC(=O)CCCC1=CC2=C(c3ccccc3)C(=O)C(C)(OC(=O)C3CCCC3)C(=O)C2=CN1CCc1c[nH]c2ccccc12 (stereo not drawn)	none (no result: PKD1 kinase inh, WT yeast gro inh, Redox H2O2 prof, PERK inh)
Cc1cc(-c2ccccc2)nc(N/N=C/c2ccc([N+](=O)[O-])cc2)n1	none
O=C(C1=C[C@H](c2csc3ccccc23)C[C@H](OCc2ccc(CO)cc2)O1)N1CCN(Cc2ccccc2)CC1	WT yeast gro inh 97
Cc1ccc(S(=O)(=O)n2c3ccc(Cl)cc3c3nc(C)sc32)cc1	WT yeast gro inh 64
C(=N\Nc1nc(Nc2ccccc2)nc(Nc2ccccc2)n1)/c1cccnc1	WT yeast gro inh 83
CCc1ccc(C2=CC(c3cc(Br)ccc3F)n3ncnc3N2)cc1 (stereo not drawn)	WT yeast gro inh 65
CCCN1C(=O)/C(=N\OCC(=O)NCC(F)(F)F)c2ccccc21	none
Cc1ccc(OCCCCNC2CCCC(C)C2C)c(C)c1 (stereo not drawn)	WT yeast gro inh 63
CC[n+]1c(C=C2C=C(C)OC(C)=C2)sc2ccccc21	WT yeast gro inh 69
CCC1(c2ccc(Cl)cc2)NC(=O)N(Cc2ccc(C(=O)OC)cc2)C1=O (stereo not drawn)	none
Clc1cccc(COn2c(-c3ccc(Cl)cc3Cl)nc3ncccc32)c1	WT yeast gro inh 67
Cn1ncc([N+](=O)[O-])c1C(=O)Nc1ccc(-c2nc3ccccc3o2)cc1	none
Cn1c(CN2CCN(c3ccc(Cl)cc3)CC2)nc2ccccc21	none
CC1CCCCN1C(=O)/C(=C\c1ccccc1)c1ccccc1 (stereo not drawn)	none (no result: WT yeast gro inh)
O=C1Nc2ccccc2N(O)N1c1cc(-c2ccccc2Cl)no1	PERK inh 3.2
COC(=O)C(CC(=O)c1ccc(Cl)cc1)c1ccc(C(C)C)cc1 (stereo not drawn)	WT yeast gro inh 70
Cc1ccc(S(=O)(=O)c2c(C)nn(C(C)(C)C)c2OC(=O)CC(C)C)cc1	WT yeast gro inh 70
Cc1ccc(/C=C2\SC(=S)N(CC(=O)Nc3ncc(Cc4ccccc4Cl)s3)C2=O)cc1	none
Cc1c(Cl)c([N+](=O)[O-])nn1Cc1ccc(C(=O)NN)o1	none (no result: PKD1 kinase inh, WT yeast gro inh, Redox H2O2 prof)
CC1(C)CC(=O)C2=C(C1)N=C1SCCC(=O)N1C2c1cccc([N+](=O)[O-])c1 (stereo not drawn)	none
CC1CC1C(=O)Nc1nc(-c2cccs2)c(-c2cccs2)s1 (stereo not drawn)	WT yeast gro inh 76
CC1CN(S(=O)(=O)c2cccc(C(=O)Nc3ccc(S(=O)(=O)Nc4ncccn4)cc3)c2)CC(C)O1 (stereo not drawn)	none
CCN(CC)c1ccc(C(=S)NC2CCCCC2)cc1	WT yeast gro inh 73
COc1ccc(C(=O)C(CN2CCOCC2)c2ccccc2)cc1F (stereo not drawn)	WT yeast gro inh 61
Cc1ccc(-c2nc(CSc3nc4ccccc4c(=O)n3C)cs2)cc1	none
Cc1ccc(-c2cc(C(=O)N3CCCc4ccccc43)no2)cc1	WT yeast gro inh 64
CCOC(=O)C1CCN(c2c(C(=O)c3ccccc3)cnc3ccc(Cl)cc23)CC1	WT yeast gro inh 75
O=C(NN1CCCCC1)c1cccc2ccccc12	none
COc1ccccc1NC(=S)N(Cc1cccs1)C1CCCC1	WT yeast gro inh 75
Cc1ccc(-n2c(C3CC3c3ccc(Cl)cc3)n[nH]c2=S)cc1 (stereo not drawn)	none
COCC(=O)n1nc(-c2ccccc2)nc1NCc1ccc(F)cc1	none
Cn1nc(OCC(=O)O)cc1C(F)(F)F	PERK inh 3.0 (no result: PKD1 kinase inh, WT yeast gro inh, Redox H2O2 prof)
O=C(Nc1ccccc1)Nc1ccc(C(=O)N2CCCC2)cc1	WT yeast gro inh 62
CCN(CC)c1ccc(C(=S)NCc2ccccc2)cc1	WT yeast gro inh 67
Cc1cc(C)cc(NC(=S)NCCSc2ccc(Cl)cc2)c1	WT yeast gro inh 81
CCOc1cc(/C=N/NC(=O)COc2ccc(C)cc2)ccc1OC(=O)c1cccs1	none
Cc1ccccc1NC1=C/C(=N\S(=O)(=O)c2cccs2)c2ccccc2C1=O	WT yeast gro inh 89
Cc1ccccc1NC(=O)CSC(N)=O	PERK inh 3.1
CC(=O)C(=Cc1ccc(C(=O)O)cc1)C(C)=O	none
Cc1ccc(SCCNC(=S)Nc2ccc(C)c(C)c2)cc1	none
CCn1c(CN2CCN(c3ccc(Cl)cc3)CC2)nc2ccccc21	WT yeast gro inh 60
COc1ccc(C2=CC(=O)N(Nc3ccccc3)C2=O)cc1	none
NNC(=O)c1ccc(CSc2n[nH]c(=O)[nH]c2=O)cc1	none (no result: PKD1 kinase inh, WT yeast gro inh, Redox H2O2 prof)
O=C(CN1CCN(c2ccc(O)cc2)CC1)Nc1ccc(SC(F)F)cc1	none
CCOc1cc(/C=N/NC(=O)COc2ccccc2C)ccc1OC(=O)c1cccs1	WT yeast gro inh 65
O=[N+]([O-])c1ccc(/C=N/N=C/c2ccc([N+](=O)[O-])o2)o1	none
Cc1cc(CN2CCOCC2)c(O)c(C2(C)CCCCC2)c1	WT yeast gro inh 85
CC(=O)c1cccc(NC(=O)Nc2ccc(C(=O)N3CCCC3)cc2)c1	none
CC(=O)NCCCC(=O)NN1C(=S)N(Cc2ccccc2)C(=O)C1CC(=O)Nc1cccc(C)c1 (stereo not drawn)	none
Cc1ccccc1CSCC(=O)Nc1ccccc1-c1ccccc1	WT yeast gro inh 74
CCOC(=O)C1CCN(c2nc3ccccc3nc2C(C#N)C(=O)NCCc2ccccc2)CC1 (stereo not drawn)	WT yeast gro inh 82
COc1ccccc1-n1cnc2cc(NCc3ccccn3)ccc21	none
COc1ccc(NS(=O)(=O)c2ccc3c(c2)CCO3)cc1	none (no result: PKD1 kinase inh, WT yeast gro inh, Redox H2O2 prof)
Cc1ccc(CNCC(O)(c2ccc(F)cc2)c2ccc(F)cc2)cc1	none
O=C1C=C(c2ccccc2)C(=O)N1Nc1ccccc1	WT yeast gro inh 87
COc1ccc(S(=O)(=O)N2c3ccccc3OCC2c2ccccc2)cc1 (stereo not drawn)	none
COc1ccccc1C(=O)O/N=C(\N)c1ccccc1Cl	none
CC(C)Oc1ccc(CC2CCC(=O)N(C)C2=O)cc1 (stereo not drawn)	none
Cc1csc(NC(=O)CCc2c(C)nc3cc(-c4ccc(Cl)cc4)nn3c2C)n1	none (no result: zVAD death inh)
Cc1ccc(C2(C(F)(F)F)NC(=O)N3CCN=C3S2)cc1 (stereo not drawn)	PERK inh 2.9
CN1CCC(=NNc2ccc(S(=O)(=O)N3CCOCC3)cc2[N+](=O)[O-])CC1	none
C=CCn1c(O)c(C2=c3ccccc3=NC2=O)sc1=Nc1ccc(O)cc1	WT yeast gro inh 94 (no result: PKD1 kinase inh, Redox H2O2 prof, PERK inh)
CC(C1CC2CCC1C2)n1c(-c2ccco2)n[nH]c1=S (stereo not drawn)	WT yeast gro inh 72
COc1ccc(NC(=S)N2c3ccccc3CC2C)cc1OC (stereo not drawn)	none
S=c1[nH]nc(CCCc2n[nH]c(=S)o2)o1	none (no result: PKD1 kinase inh, WT yeast gro inh, Redox H2O2 prof)
